IL-2 act: activates IL-2 in a cell-based reporter assay; IL-2 activation reporter assay, cell-based qHTS; stimulated with anti-CD3/CD4/CD28 beads; in transgenic mouse T cells; 360,000 compounds, 0.065% hits; activation, % (series mostly up to about 46 µM); in the data active = activation above about 50%; inconclusive = mostly about 30% to 49%; note: 0% is about no effect
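Readout: EGFP and DsRed signals by fluorescent plate cytometry. Unstimulated transgenic mouse T cells received compound 60 min before antibody-bead stimulation, then incubated 18 h at 37 degrees C.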
NPSR antag: neuropeptide S receptor (human) antagonism, cAMP; Q6W5P4; CHO-NPSR cells, cAMP TR-FRET, antagonist mode; Potency, µM (highest dose often 38.3 µM), for the others: top-dose activity change, negative = inhibition, actives largely listed as inhibitors; 220,000 compounds, 1% hits; AID 1461; note: potency is the fitted concentration of half-maximal effect; % is set by controls: 0 for no effect and ±100 for the full control effect; nearly all actives have a fitted effect of over 50% in size
ClpP mod: qHTS Assay for Activators of ClpP; purified B. subtilis ClpP, FRET peptide cleavage, 20 min; Potency, µM (titrated, usually from 57.5 µM), for inactives: top-dose activity change, negative = active; 340,000 compounds, 1.9% hits; AID 651965, 2013; active = well fitted falling curve with a large enough effect; inconclusive = small, poorly fitted or top-dose-only effect; inactive = no such curve, though single readings can be large or run the other way; note: potency is the fitted concentration of half-maximal effect; the source files actives as falling curves though it sought activators and does not explain the sign; nearly all actives have a fitted effect of over 65% in size
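FRET quenching reversal measured ClpP activation: 10 microg/mL B. subtilis ClpP at pH 8 with the FRET-FV decapeptide, read at 430 nm after 320 nm excitation. The 20-min minus 0-min signal was scaled between DMSO/no-enzyme wells and ADEP (5.8 microM final).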
PKM2 act: increases activity of human pyruvate kinase M2. P14618. purified PKM2, Kinase-Glo ATP luminescence, activation; response scale: 0% is enzyme alone, no compound. Potency, µM (top dose mostly 57.5 µM), without a hit: at the highest dose activation, usual class: activators. 260,000 compounds, 0.34% hits. AID 1631; note: potency is the fitted concentration of half-maximal effect; % is set by controls: 0 for no effect and ±100 for the full control effect; nearly all actives have a fitted effect of over 55% in size
Target sequence (P14618 whole entry, looked up): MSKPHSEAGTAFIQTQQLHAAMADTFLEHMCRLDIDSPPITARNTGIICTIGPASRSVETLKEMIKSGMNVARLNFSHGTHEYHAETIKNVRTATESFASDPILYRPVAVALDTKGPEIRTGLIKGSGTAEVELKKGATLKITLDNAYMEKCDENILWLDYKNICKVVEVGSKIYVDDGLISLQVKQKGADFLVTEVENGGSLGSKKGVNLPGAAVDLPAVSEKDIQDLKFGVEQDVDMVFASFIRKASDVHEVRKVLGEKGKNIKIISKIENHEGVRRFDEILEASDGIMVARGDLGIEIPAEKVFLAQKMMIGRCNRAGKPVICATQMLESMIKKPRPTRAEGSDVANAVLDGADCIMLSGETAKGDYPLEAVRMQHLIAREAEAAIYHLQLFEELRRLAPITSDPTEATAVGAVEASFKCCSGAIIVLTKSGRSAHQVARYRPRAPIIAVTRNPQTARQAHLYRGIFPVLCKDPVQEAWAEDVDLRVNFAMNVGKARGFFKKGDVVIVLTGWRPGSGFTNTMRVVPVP
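hPK-M2, >95% pure; 0.1 mM ADP / 0.5 mM PEP final; imidazole pH7.2 buffer w/ 7 mM MgCl2, 50 mM KCl; 1 h RT; Kinase-Glo lum. Intermediate enzyme activity for dual inhibitor/activator qHTS.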
Starred values were filed as active, the others as inactive; [ ] = another dose, or the depositor's remark. A selection: hits, their analogues and other compounds. The true share with any hit is near 2%. Unless noted, calls come from the whole dose curve; as a rule, active = well fitted curve in the direction sought with a large enough effect; inconclusive = small, poorly fitted or top-dose-only effect, or another doubt; inactive = no such curve, though single readings can be large; an effect the other way counts as inactive or inconclusive.

Screening O=C(NCCc1ccccc1)c1ccc(-c2ccc(F)c(F)c2)c2ccoc12 returned IL-2 act 0 and ClpP mod 35µM*.
For O=C(NCCN1CCOCC1)c1ccc(Cl)c(S(=O)(=O)N2CCOCC2)c1 the results were IL-2 act -1, ClpP mod -3% and PKM2 act -4%.
Screening CC(C)(C)c1ccc(S(=O)(=O)c2cnc(SCC(=O)Nc3ccc(F)c(Cl)c3)[nH]c2=O)cc1 returned ClpP mod -2%.
For CNC(=S)N1N=C(c2ccc(C)cc2)CC1c1ccc(OC)cc1 (stereo unspecified) the results were IL-2 act -1, NPSR antag -16%[46.1 µM], ClpP mod 1% and PKM2 act 22µM*.
Screening Cc1noc(C)c1C(=O)NCc1ccccc1 returned IL-2 act -1, NPSR antag -8%[46.1 µM], ClpP mod 32µM* and PKM2 act 1%.
`Cc1ccc(-n2c(C)cc(C3=NNC(=NC4CC4)SC3)c2C)cc1C` gave IL-2 act -5, NPSR antag 10µM*, ClpP mod -4% and PKM2 act 0%.
For CC(C)c1nc(CN(C)C(=O)N[C@H](C(=O)N[C@@H](Cc2ccccc2)C[C@H](O)[C@H](Cc2ccccc2)NC(=O)OCc2cncs2)C(C)C)cs1 the results were NPSR antag 13µM* and PKM2 act 0%.
`CC(=O)Nc1ccc(S(=O)(=O)NCCC(=O)OC(C)C(=O)c2ccc(C)cc2)cc1` (stereo unspecified) gave IL-2 act -4, ClpP mod 2% and PKM2 act -1%.
`O=C(CSc1nc2c([nH]c3ccccc32)c(=O)n1-c1ccc(F)cc1)NCC1CCCO1` (stereo unspecified) gave ClpP mod 22µM*.
Screening CCOc1ccc(S(=O)(=O)N2CCN(C(=O)c3cc(S(=O)(=O)N4CCOCC4)ccc3C)CC2)cc1 returned IL-2 act -3 and ClpP mod -2%.
Screening COc1ccc(CNc2oc(-c3ccccc3)nc2C#N)cc1 returned IL-2 act -1, NPSR antag -15%[46.1 µM], ClpP mod 4% and PKM2 act -2%.
For O=C(OCc1ccccc1)c1cccc(-c2nnc(-c3ccccc3)o2)c1 the results were IL-2 act 1, NPSR antag -18%[46.1 µM], ClpP mod 35µM* and PKM2 act -1%.
Screening CC(=O)N=c1sc2nc3ccccc3nc2n1N(C(C)=O)C(C)=O returned IL-2 act -2, NPSR antag 13µM*, ClpP mod 28µM* and PKM2 act -4%.
`COc1cc2c(cc1NC(=O)c1ccc3c(c1)OCO3)oc1ccccc12` gave IL-2 act 1, NPSR antag -25%[46.1 µM], ClpP mod 32µM* and PKM2 act -6%.
COc1cc(NS(=O)(=O)c2ccc(NC(=S)NC(=O)/C=C/c3ccco3)cc2)ncn1 was read as IL-2 act -1, NPSR antag 10µM* and PKM2 act 3%.
`C/C=C\C=C/C(=O)Nc1cccc(C2=NOC3(C2)C[C@@H](C(N)=O)N(C(=O)CCCCC)C3)c1` (stereo partly specified) gave IL-2 act 0, NPSR antag 13%, ClpP mod 0% and PKM2 act inconclusive.
Screening COC(=O)c1ccc(C(=O)OC)c(N)c1 returned NPSR antag -4%[46.1 µM] and PKM2 act -5%.
Screening CS(=O)(=O)c1cccc(C(=O)Nc2nnc(C3=COCCO3)o2)c1 returned IL-2 act 0 and ClpP mod 10µM*.
Screening CCCc1nnn(S(=O)(=O)c2ccc([N+](=O)[O-])cc2)c1CCC returned IL-2 act -6 and ClpP mod 2%.
Screening CC(=O)c1ccc(NC(=O)CN2C(=O)CCc3cc(S(=O)(=O)N4CCC(C)CC4)ccc32)cc1 returned ClpP mod 1%.
Screening COc1ccc(S(=O)(=O)Nc2cc(C)ccn2)cc1 returned IL-2 act -1, NPSR antag 1%[46.1 µM], ClpP mod 14µM* and PKM2 act 1%.
For CCOc1ccc(S(=O)(=O)NCC2CCCO2)c2ccccc12 (stereo unspecified) the results were IL-2 act -1, ClpP mod -3% and PKM2 act -16%.
For COc1ccc(C2NC(=O)c3ccccc3N2)cc1OC (stereo unspecified) the results were IL-2 act -3, NPSR antag -6%[46.1 µM], ClpP mod inconclusive and PKM2 act 0%.
Clc1cccc(-c2nnc3sc(-c4ccc5c(c4)OCO5)nn23)c1 was read as NPSR antag -2%[46.1 µM] and PKM2 act 0%.
COc1ccc(S(=O)(=O)N2CCC(n3cnc4cc(C(F)(F)F)ccc43)CC2)cc1 was read as IL-2 act 1, NPSR antag -19%[46.1 µM], ClpP mod -1% and PKM2 act 18%.
`CC(C)[C@H](NC(=O)c1ccccc1Cl)C(=O)OCc1cc([N+](=O)[O-])cc2c1OCOC2` gave IL-2 act -3, NPSR antag -8%, ClpP mod 22µM* and PKM2 act -2%.
COC(=O)CNc1nc(C2CC2)nc2c1nnn2Cc1ccccc1Cl was read as IL-2 act -2, NPSR antag -8%[46.1 µM], ClpP mod -2% and PKM2 act 6%.
`O=C(Nc1cc([N+](=O)[O-])ccc1O)c1ccc2c(c1)C(=O)N(Cc1ccco1)C2=O` gave IL-2 act -3, ClpP mod 1% and PKM2 act 1%.
For O=C(Oc1cccc(Nc2ncnc3ccccc23)c1)c1ccccc1Cl the results were IL-2 act -3, NPSR antag -15%[46.1 µM], ClpP mod 32µM* and PKM2 act 5%.
O=C(CSc1ccc(F)cc1)N1CCC(c2nc3ccccc3s2)CC1 was read as IL-2 act -3, NPSR antag -24%[46.1 µM], ClpP mod 3% and PKM2 act 20µM*.
For COc1ccc(CNC(=O)C(=O)NCC2OCCN2S(=O)(=O)c2ccc(OC)c(OC)c2)cc1 (stereo unspecified) the results were IL-2 act -2, ClpP mod -2% and PKM2 act 9%.
For Cc1cccc(N2CCN(c3nc4ccc(C)cc4n4cnnc34)CC2C)c1 (stereo unspecified) the results were ClpP mod 32µM*.
`CC(C)CC(=O)Nc1ccc(-c2nc3ccccc3c(=O)o2)cc1` gave IL-2 act 3, NPSR antag -7%, ClpP mod 11µM* and PKM2 act -23%.
Screening CCSc1nnc(NC(=O)c2ccc(C)o2)s1 returned IL-2 act 1, NPSR antag -14%[46.1 µM], ClpP mod -2% and PKM2 act 5%.
N#CCC(=N)N1CCN(c2cccc(Cl)c2)CC1 was read as IL-2 act -5, NPSR antag -3%[46.1 µM], ClpP mod 1% and PKM2 act 0%.
For Cn1nc(-c2ccc(Cl)cc2)c2cc(C(=O)NCCCN3CCCC3)sc21 the results were IL-2 act -2, NPSR antag 10µM*, ClpP mod 4% and PKM2 act 1%.
